Screening results deposited in PubChem BioAssay by National Center for Advancing Translational Sciences (NCATS).
This is a sample that favours compounds with a hit; in the whole collection about 3.1% have one here.
VDR inhibitor – inhibitors of human vitamin D receptor. P11473. VDR-SRC2-3 peptide fluorescence polarization, 2 h. Potency, µM, inactives show max response, negative = inhibition, hits mostly inhibitors. 0.93% of 400,000 active. AID 504847; further: potency means the concentration at half of the fitted maximal effect; on the % scale 0 is the no-effect control and ±100 the full control effect
Target sequence (P11473 whole entry, looked up): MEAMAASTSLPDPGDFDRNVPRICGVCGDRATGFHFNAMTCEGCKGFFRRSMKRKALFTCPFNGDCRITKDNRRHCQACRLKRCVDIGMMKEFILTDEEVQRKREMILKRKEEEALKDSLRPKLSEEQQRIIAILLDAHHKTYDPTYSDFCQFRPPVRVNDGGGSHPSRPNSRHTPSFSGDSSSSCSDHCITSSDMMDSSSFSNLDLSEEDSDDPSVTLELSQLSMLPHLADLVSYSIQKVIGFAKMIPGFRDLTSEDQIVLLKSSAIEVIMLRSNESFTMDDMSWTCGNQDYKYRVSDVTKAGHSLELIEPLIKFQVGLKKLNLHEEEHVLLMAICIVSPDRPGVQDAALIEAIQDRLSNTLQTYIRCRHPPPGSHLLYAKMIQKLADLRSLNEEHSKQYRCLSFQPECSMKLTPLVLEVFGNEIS
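Two reagent solutions held at 4 deg C in the dark were dispensed, compounds pinned at 23 nl, and the mixture incubated 2 h at room temperature. Read-out: fluorescence polarization of VDR–SRC2-3 peptide binding.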
TSHR antag – human thyrotropin receptor antagonism; P16473; TSHR-expressing cells, TSH-stimulated cAMP HTRF, 2 h; stronger effect = lower value; activity change, negative = inhibition, % at 11.5 µM; 0.2% of 330,000 active; AID 504810;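 active means activity change below a set negative limit, meaning inhibition stronger than a set level, cut at about -70% in these data; inconclusive means activity change between two set negative limits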; further: on the % scale 0 is the no-effect control and ±100 the full control effect
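Inhibition of cAMP made by TSHR-expressing cells under TSH stimulation (4nM final, EC80; 2 h, 37 deg C) is quantified with a one-step lysis HTRF kit, anti-cAMP cryptate versus cAMP-d2.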
PLK1 PBD block – blocks phosphopeptide binding to human PLK1 polo-box domain | P53350 | Plk1 PBD binding of FITC phosphopeptide, fluorescence polarization | Potency, µM, inactives show max response, negative = inhibition, usual class: inhibitors | 2.8% of 360,000 active | AID 720504; further: potency means the concentration at half of the fitted maximal effect; series mostly up to about 57 µM; on the % scale 0 is the no-effect control and ±100 the full control effect; nearly all actives have a fitted effect of over 65% in size
PTAP TSG101 blk – blocks PTAP/TSG101 interaction to inhibit HIV-1 budding; Q99816; Fluorescence polarization, FITC-PTAP peptide / Tsg101 binding; Potency, µM (doses to about 115 µM), for inactives: top-dose activity change, negative = inhibition, usual class: inhibitors; 340,000 tested, under 10 active; active means well fitted inhibition curve with a large enough effect in the main read-out, with a control signal flat, not every such curve was filed as active; inconclusive means small, poorly fitted or top-dose-only effect, or effect the other way, or a change in a side signal; inactive means no such curve, though single readings can be large or run the other way; further: potency means the concentration at half of the fitted maximal effect; % of control where 0% means no effect
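Fluorescence polarization binding of Tsg101 binding domain (10 uM final) to FITC-labeled PTAP peptide (50 nM final) in HEPES pH 7.5 buffer with NaCl, Tween 20, EDTA, TCEP. Compounds added before peptide; binding 20 min at RT.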
uPA surface inh – blocks generation of uPA at the cell surface. 0.31% of 330,000 active. cell surface uPA generation assay, qHTS. Potency, µM (series often up to 38.3 µM), for the others: at the top dose activity change, negative = inhibition, actives largely listed as inhibitors. AID 540303; active means well fitted inhibition curve with a large enough effect; inconclusive means small, poorly fitted or top-dose-only effect; inactive means no such curve, though single readings can be large or run the other way; tested in mouse RAW 264.7 cells; further: potency means the concentration at half of the fitted maximal effect; on the % scale 0 is the no-effect control and ±100 the full control effect; nearly all actives have a fitted effect of over 55% in size
* hit, by the source's call. Unless noted, the call rests on the fitted dose curve; in most records, active means well fitted curve in the direction sought with a large enough effect; inconclusive means small, poorly fitted or top-dose-only effect, or another doubt; inactive means no such curve, though single readings can be large; an effect the other way counts as inactive or inconclusive.

For O=C(Nc1nc(-c2ccccc2)ns1)c1ccc(Cl)cc1 the results were VDR inhibitor -1%.
For CCOc1ccc(-c2nc3c(c(SCC(=O)N4CCCCC4)n2)Cc2ccccc2O3)cc1 the results were VDR inhibitor -7%.
`Cc1cc(Nc2ccc(Br)c(C)c2)n2nc(C)nc2n1` gave VDR inhibitor inconclusive, TSHR antag 8, PLK1 PBD block 30µM*, PTAP TSG101 blk 0% and uPA surface inh 7%.
`CCOc1ccc(CNS(=O)(=O)c2c(C(=O)N3CCCCCC3)c(C)n(C)c2C)cc1OC` gave VDR inhibitor 4%.
COc1ccccc1C(=O)Nc1cc(-c2cccc(Br)c2)nn1-c1ccccc1 was read as VDR inhibitor 1%.
Cc1ccc(Cl)cc1N1CCN(C(=O)c2cc(S(=O)(=O)N3CCC(C)CC3)cn2C)CC1 was read as VDR inhibitor 11%.
For CC(C)Cc1nn2c(=O)cc(COC(=O)c3ccccc3NC(=O)C3CCCCC3)nc2s1 the results were VDR inhibitor -3%.
Screening O=C(O)c1cc(NC(=S)NC(=O)C(c2ccccc2)c2ccccc2)ccc1Cl returned VDR inhibitor -1%, TSHR antag -14, PLK1 PBD block 67µM*, PTAP TSG101 blk -3% and uPA surface inh -4%.
For O=Cc1cc2cc3c(cc2nc1Cl)OCCO3 the results were VDR inhibitor 9%, TSHR antag -1, PLK1 PBD block 5%, PTAP TSG101 blk -4% and uPA surface inh -2%.
CCC(C)N(C(=O)COC(=O)CSc1ccc(C)c(C)c1)C1CCS(=O)(=O)C1 (stereo not drawn) was read as VDR inhibitor -9%, TSHR antag 4, PLK1 PBD block -2%, PTAP TSG101 blk -2% and uPA surface inh 10%.
O=C(Nc1ccc(Br)cc1F)c1ccncc1 was read as VDR inhibitor -10%, TSHR antag -4, PLK1 PBD block 1%, PTAP TSG101 blk -1% and uPA surface inh 4%.
CS(=O)(=O)Nc1cccc(C2=NN(S(=O)(=O)c3ccccc3)C(c3ccco3)C2)c1 (stereo not drawn) was read as VDR inhibitor -14%, TSHR antag -1, PLK1 PBD block 30µM*, PTAP TSG101 blk -2% and uPA surface inh 31%.
`Cc1c(Cl)cccc1Nc1nn2c(=O)c3ccccc3nc2s1` gave VDR inhibitor -5%.
For Nc1c(-c2nc(-c3ccc4c(c3)OCO4)cs2)c2ccccn2c1C(=O)c1ccc(Cl)cc1 the results were VDR inhibitor 10%.
For O=C1C(Cl)=C(Nc2ccccc2O)C(=O)N1CCc1ccccc1 the results were VDR inhibitor -29%, TSHR antag -3, PLK1 PBD block 4.2µM*, PTAP TSG101 blk 5% and uPA surface inh 0%.
COc1ccc(N(C(C)C(=O)N/N=C/c2ccc(OC)c(OC)c2)S(C)(=O)=O)cc1 (stereo not drawn) was read as VDR inhibitor -28%, TSHR antag -3, PLK1 PBD block 30µM*, PTAP TSG101 blk -3% and uPA surface inh -13%.
For COc1ccc(CNc2nc(Cl)nc3nc[nH]c23)cc1 the results were VDR inhibitor -4%.
O=c1c2c([N+](=O)[O-])cc([N+](=O)[O-])cc2sn1-c1ccc(Br)cc1 was read as VDR inhibitor 25µM*, TSHR antag 0, PLK1 PBD block 2.7µM*, PTAP TSG101 blk -5% and uPA surface inh 12%.
For O=C(CC1SC(=O)N(c2ccccc2)C1=O)Nc1ccccc1 (stereo not drawn) the results were VDR inhibitor 22µM*, TSHR antag 37, PLK1 PBD block 11µM* and PTAP TSG101 blk -9%.
Screening Cc1ccccc1CSc1nnc2[nH]c(=O)cc(C)n12 returned VDR inhibitor 12%.
For Cc1sc(NC(=O)CSc2nc(O)cc(=O)[nH]2)nc1-c1ccccc1 the results were VDR inhibitor -2%, TSHR antag -13, PLK1 PBD block -17%, PTAP TSG101 blk -3% and uPA surface inh 0%.
COC(=O)c1ccc(N(C(=O)CNC(=O)c2ccco2)C(C(=O)NC2CCCC2)c2ccco2)cc1 (stereo not drawn) was read as VDR inhibitor -16%, TSHR antag -1, PLK1 PBD block 27µM*, PTAP TSG101 blk 0% and uPA surface inh -1%.
For CCCNC(=O)c1ccc2c(c1)N=C(CCC)c1ccccc1S2 the results were VDR inhibitor -3%.
Screening O=C(NCCc1ccccc1)c1cc2ccccc2oc1=O returned VDR inhibitor 3%, TSHR antag -118*, PLK1 PBD block -4%, PTAP TSG101 blk -2% and uPA surface inh 15%.
For Cc1cccc(-c2noc(-c3ccccc3NC(=O)C3CC(=O)N(c4ccccc4C)C3)n2)c1 (stereo not drawn) the results were VDR inhibitor 6%.
Screening O=C(c1cc(-c2ccc(Cl)c(Cl)c2)on1)N1CCCCCC1 returned VDR inhibitor -20%, TSHR antag 2, PLK1 PBD block 0%, PTAP TSG101 blk 0% and uPA surface inh -2%.
For C[C@@H]1CN([C@@H](C)CO)S(=O)(=O)c2ccc(Br)cc2O[C@H]1CN(C)C(=O)C1CCC1 the results were PLK1 PBD block -4%.
For CC(C)(C)C1CCc2onc(C(=O)Nc3sc4c(c3C(N)=O)CCCC4)c2C1 (stereo not drawn) the results were VDR inhibitor 79µM*.
`NS(=O)(=O)c1cccc(Nc2nc3ccccc3nc2NS(=O)(=O)c2ccc(Cl)cc2)c1` gave VDR inhibitor 13%, TSHR antag -36, PLK1 PBD block 17µM*, PTAP TSG101 blk -6% and uPA surface inh 3%.
For Nc1c(-c2ccccc2)c(CSc2nc3ccccc3[nH]2)nn1-c1ccc(C(=O)O)cc1 the results were VDR inhibitor inconclusive, TSHR antag 2, PLK1 PBD block 15µM*, PTAP TSG101 blk -2% and uPA surface inh 3%.
COc1nccnc1NS(=O)(=O)c1ccc(NC(=S)NC(=O)/C=C/c2ccccc2)cc1 was read as VDR inhibitor inconclusive, TSHR antag -6, PLK1 PBD block 30µM*, PTAP TSG101 blk -1% and uPA surface inh -6%.
Screening Cc1ccc2[nH]cc(C(c3ccccc3)c3ccc(C)s3)c2c1 (stereo not drawn) returned VDR inhibitor -7%.
Screening Cc1ccc(S(=O)(=O)ON2C(=O)c3ccccc3C2=O)c(C)c1 returned VDR inhibitor 18µM*, TSHR antag 30, PLK1 PBD block 7.5µM*, PTAP TSG101 blk -4% and uPA surface inh -12%.
